Source: PubChem BioAssay (National Center for Advancing Translational Sciences (NCATS))
TDP1 cell noCPT – qHTS for Inhibitors of human tyrosyl-DNA phosphodiesterase 1 (TDP1): qHTS in cells in absence of CPT. DT40 Tdp1-/- hTDP1 cells, no CPT, ATP luminescence, 48 h. Potency, µM (titrated, usually from 46.2 µM), for inactives: at the highest dose activity change, negative = growth inhibition, hits mostly inhibitors. 15% of 420,000 active. AID 686978, 2013; note: potency is the fitted concentration of half-maximal effect; nearly all actives have a fitted effect of over 55% in size
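Stably hTDP1-transfected Tdp1-null chicken DT40 cells were treated with library compounds minus camptothecin and grown for at least 48 hr at 37 °C, after which cellular ATP was quantified by luminescence.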
ELG1 repair inh – qHTS screen for small molecules that inhibit ELG1-dependent DNA repair in human embryonic kidney (HEK293T) cells expressing luciferase-tagged ELG1 | HEK293T ELG1-luciferase reporter, luminescence, 16 h; DNA damage induced by 5-fluorouridine | Potency, µM (series often up to 46.1 µM), for inactives: at the highest dose activity change, negative = inhibition, most hits filed as inhibitors | 2.3% of 330,000 active | AID 504467, 2011; note: potency is the fitted concentration of half-maximal effect; nearly all actives have a fitted effect of over 55% in size
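Luminescence from the luciferase reporter, measured 30 min after ONE-Glo reagent at room temperature, was the read-out. Beforehand, 2,000 cells per well were exposed for 16 hr at 37 °C to 5-fluorouridine together with compound or vehicle.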
IL1B secr inh – qHTS for Inhibitors of Inflammasome Signaling: IL-1-beta AlphaLISA Primary Screen; AID 743279, 2014; activity change, % at 57.5 µM; THP-1 LPS/ATP IL-1B secretion, AlphaLISA, 16 h; active compounds read low; 4.7% of 360,000 active; in the data active = activity change below about -50%; inconclusive = mostly about -30% to -49%
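Secreted IL-1B measured by AlphaLISA bead assay after 16 h compound exposure of THP-1 cells; compounds (final up to 57.5 uM) added 1 h before LPS (250 ng/mL) and ATP (1.25 mM) stimulation; lower signal means less secretion.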
TDP1 cell CPT – qHTS for Inhibitors of human tyrosyl-DNA phosphodiesterase 1 (TDP1): qHTS in cells in presence of CPT | 12% of 420,000 active | Potency, µM (titrated, usually from 46.2 µM), inactives show top-dose activity change, negative = growth inhibition, actives largely listed as inhibitors | chicken DT40 Tdp1-/-;hTDP1 cells + 20 nM CPT, ATP luminescence, 48 h; note: potency is the fitted concentration of half-maximal effect; nearly all actives have a fitted effect of over 55% in size
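Cell growth measured by CellTiter-Glo luminescence after a minimum 48 h, 37 C compound exposure with 20 nM CPT in Tdp1-knockout DT40 cells stably expressing hTDP1, seeded 400/well; qHTS titration format.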
HT1080 IDH1KD tx – qHTS for induction of synthetic lethality in tumor cells producing 2HG: qHTS for the HT-1080-IDH1KD cell line. HT-1080 IDH1 knockdown viability, ATP luminescence, 48 h. Potency, µM (titrated, usually from 46.1 µM), without a hit: at the top dose activity, negative = toxicity, hits mostly cytotoxic. 2% of 360,000 active. AID 686971, 2013;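 note: potency is the fitted concentration of half-maximal effect; 0% = DMSO wells and -100% = cell-free medium wells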
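Luminescent ATP read-out (CellTiter-Glo, 10 min at room temperature) after 48 h compound exposure at 37 °C gave viability of IDH1-knockdown HT-1080 cells. Activity was normalised to DMSO and cell-free wells, then fitted as concentration-response curves.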
HT1080NT lethal – qHTS for induction of synthetic lethality in tumor cells producing 2HG: qHTS for the HT-1080-NT fibrosarcoma cell line | HT-1080-NT fibrosarcoma viability, CellTiter-Glo ATP luminescence, 48 h | Potency, µM (doses to about 46.1 µM), for the others: at the highest dose activity, negative = less viability, actives largely listed as cytotoxic | 1.6% of 360,000 active;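 note: NT is the 2HG producing partner of a matched IDH1 knockdown line; potency is the fitted concentration of half-maximal effect; 0% = DMSO-treated cells and -100% = media-only wells without cells; nearly all actives have a fitted effect of over 55% in size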
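A 48-hour cytotoxicity screen used HT-1080-NT cells plated 2 hours before compound delivery. ATP-based CellTiter-Glo luminescence measured viability, normalized to DMSO and no-cell controls.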
Numbers without * were called inactive; ? = inconclusive; . = not tested or not shown; [ ] = another dose, or the depositor's remark. Rows were chosen to be rich in hits. Some 19% of all compounds tested hit in one or more screens of this group. Unless noted, calls come from the whole dose curve; as a rule, active = well fitted curve in the direction sought with a large enough effect; inconclusive = small, poorly fitted or top-dose-only effect, or another doubt; inactive = no such curve, though single readings can be large; an effect the other way counts as inactive or inconclusive. Unless noted, % is set by controls: 0 for no effect and ±100 for the full control effect.

SMILES	TDP1 cell noCPT	ELG1 repair inh	IL1B secr inh	TDP1 cell CPT	HT1080 IDH1KD tx	HT1080NT lethal
COc1ccc(NC(=O)C[C@@H]2C(=O)N(Cc3ccccc3)CC2(C)C)cc1	21µM*	.	15	-26%	0%	3%
Cc1ccc(C(=O)N2CCN(c3cccc(C)c3C)CC2)cc1S(=O)(=O)N1CCOCC1	23µM*	-17%	-2	16µM*	-9%	-2%
Cc1nc(N2C(=O)c3oc4ccccc4c(=O)c3C2c2cccc(OCCC(C)C)c2)sc1C (stereo unspecified)	-19%	.	.	1%	.	.
Cc1ccc(S(=O)(=O)NC(=O)C2(C)CCN2C(=O)COc2ccc(Cl)cc2)nc1 (stereo unspecified)	-2%	.	-3	9%	-2%	3%
O=C(CCCN1C(=O)C(c2ccccc2)Oc2cccnc21)Nc1ccc(Br)cc1F (stereo unspecified)	21µM*	.	.	18µM*	.	.
O=C(COc1ccccc1)Nc1nnc(-c2ccc(Cl)cc2)o1	?	2%	2	?	-10%	-4%
COc1ccc([N+](=O)[O-])cc1NC(=O)Nc1cccc(Cl)c1	9.2µM*	?	-19	12µM*	-5%	-20%
Nc1nc2ccc(Cl)cc2cc1C(=O)NCc1ccc(Oc2ccccc2)cc1	1.3µM*	.	95	0.65µM*	?	-20%
COc1ccc(C(C)=O)cc1COC(=O)c1ccc(OCc2c(C)noc2C)cc1	-16%	19%	-22	-8%	-14%	0%
Cc1ccc(S(=O)(=O)N2CC3(O)CN(C(=O)OC(C)C)N(C(=O)OC(C)C)CC3(OC(=O)Nc3cccs3)C2)cc1 (stereo unspecified)	18µM*	.	-80*	?	-2%	-14%
CC(C)C(=O)Nc1ccccc1Cc1ccccc1	0%	6%	32	4%	-4%	4%
C[C@H](NC(=O)/C(C#N)=C/c1ccc(O)c(O)c1)c1ccccc1	19µM*	.	.	19µM*	.	.
Cc1ccc2cccc(NC(=S)NC(=O)c3c(Br)cnn3C)c2n1	?	19%	13	-25%	-18%	-21%
CCCCn1c(N)c(N(CC(C)C)C(=O)CCCc2nc3ccccc3s2)c(=O)[nH]c1=O	0%	10%	-5	4%	7%	2%
Cc1ccccc1Oc1nc2c(C)cccn2c(=O)c1/C=C(\C#N)C(=O)Nc1c(C)n(C)n(-c2ccccc2)c1=O	21µM*	-2%	?	21µM*	-19%	-29%
CC(C)(C)C1CCc2c(sc(NC(=O)c3cccc(Cl)c3)c2C(=O)NCc2ccco2)C1 (stereo unspecified)	2%	.	.	-24%	.	.
CCOc1ccc(C(=O)N2CCC(c3ccncc3)CC2)cc1	?	.	.	13µM*	.	.
CC(C)N(Cc1nc(-c2ccc(Cl)cc2)no1)C(=O)C(c1ccccc1)c1ccccc1	?	-16%	-11	?	-24%	-18%
Clc1cccc(Cc2c(-c3ccccc3)nc3c4ccccc4ccn23)c1	13µM*	.	20	?	-19%	-25%
COc1ccc(-c2ccc(=N)n(CCCC(=O)O)n2)cc1	0%	.	.	-6%	.	.
CCCCC[C@H](O)/C=C/[C@@H]1[C@@H](C/C=C\CCCC(=O)O)[C@@H](O)C[C@@H]1O	6%[4.12 µM]	.	.	31%[4.12 µM]	.	.
O=C1CC(/C=C/c2ccncc2)=Nc2ccccc2N1	5.8µM*	18µM*	.	5.8µM*	?	?
COc1ccc(S(=O)(=O)N2CCOCC2)cc1NC(=O)c1ccc2c(c1)OCO2	-4%	-4%	0	-27%	-1%	-5%
CC(=O)Nc1ccc(S(=O)(=O)N(C)Cc2ccccc2)cc1	3%	0%	0	-2%	9%	6%
Cc1nc2nc(SCC(=O)NC(C)c3ccccc3)nn2c(C)c1Cc1c(F)cccc1Cl (stereo unspecified)	16µM*	.	.	23µM*	.	.
SMILES	TDP1 cell noCPT	ELG1 repair inh	IL1B secr inh	TDP1 cell CPT	HT1080 IDH1KD tx	HT1080NT lethal
COC(=O)N1CCC2(CC1)CN(c1ccncc1)C2	?	.	.	-16%	.	.
NNc1nc(-c2ccccc2Cl)nc2ccccc12	-20%	-11%	-2	-29%	1%	-6%
COc1cc(C=O)ccc1OCCOCCOc1ccc(Cl)cc1Cl	15µM*	.	?	?	-6%	-6%
Cc1cccc(N2CCN(C(=O)N3CCCCC3)CC2)c1C	-22%	0%	-3	26%	2%	-8%
CCOC(=O)N1CCN(C(=O)CCN2C(=O)/C(=C\c3cccc(OC)c3)SC2=S)CC1	15µM*	13%	9	-96%	10%	11%
Cn1nnnc1SCCNCc1ccccc1OCc1ccc(F)cc1	-11%	-12%	32	-7%	0%	-3%
CCOC(=O)c1[nH]c2cc(OC)c(OC)cc2c1NC(=O)C(C)N1CCN(Cc2ccccc2)CC1 (stereo unspecified)	18µM*	9.2µM*	-18	?	-6%	-17%
COc1ccc(CN2CCN(C(=O)c3ccccc3C(=O)c3ccccc3)CC2)cc1F	?	.	-20	?	-9%	0%
CCCCCCCC(=O)Nc1cc(C(=O)NCCC)ccc1N1CCC2(CC1)CC(c1ccccc1)=NO2	12µM*	?	8	?	6%	2%
O=C(c1cccc(Cl)c1)C1CCCN(C(=O)c2ccc3c(c2)OCO3)C1 (stereo unspecified)	?	-4%	10	?	-7%	10%
